Assay results reported in PubChem BioAssay.

test system: Human papillomavirus type 1a E7 protein (residues 1-88); assay: HPV1a E7 small-molecule binders, primary screen, biochemical, small-molecule microarray, residues 1-88, 635 nm (AID 1129); conditions: small-molecule microarray binding, fluorescence 635 nm; higher = more signal

Compared with `CC(C)C(=C=CC[C@@H](O)c1ccc(OCCO)cc1)CCO`, `COC(=O)[C@@H]1N=C(c2ccc(OCCCO)cc2)O[C@@H]1c1ccccc1CN=[N+]=[N-]` is higher in composite z-score: -0.744 for the first, 0.943 for the second.

Going from `CC#CCO[Si](C#CCCCCCC)(C(C)C)C(C)C` to `CCCC[C@@H](O)C1=C(COC)Cn2c(=O)n(-c3ccccc3)c(=O)n2[C@H]1CO`, the composite z-score rises from -0.419 to -0.155.

Going from `CN(C)CCCC[C@@H]1NC(=O)[C@H]2C[C@@H](C(=O)NCc3ccc(F)cc3)[C@@H](c3ccc(O)cc3)N2C1=O` to `NCCCC[C@@H]1NC(=O)[C@H]2C[C@@H](C(=O)NCc3ccc(F)cc3)[C@@H](c3ccc(O)cc3)N2C1=O`, the composite z-score rises from 0.0526 to 0.969.

First: CC(C)N1CC=CC23O[C@@H]4C=CCCOC(=O)C4[C@H]2C(=O)N(CCCCCO)[C@@H]3C1=O (stereo not given in full)
Second: CC(C)(C)N1CC=CC23O[C@@H]4/C=C\CCCOC(=O)C4[C@H]2C(=O)N(CCCCCCO)[C@@H]3C1=O (stereo not given in full)
The composite z-score of the first is higher: -0.349 for the first, -0.444 for the second.

Compared with `COCCOC(=O)N1C(=O)[C@@]2(c3ccccc31)[C@H](C(=O)N1CCCCCCC1)[C@H]1C(=O)O[C@H](c3ccccc3)[C@H](c3ccccc3)N1[C@@H]2c1ccc(O)cc1`, `COCCOC(=O)N1C(=O)[C@@]2(c3ccccc31)[C@H](C(N)=O)[C@H]1C(=O)O[C@H](c3ccccc3)[C@H](c3ccccc3)N1[C@@H]2c1ccc(OCCO)cc1` is higher in composite z-score: 1.21 for the first, 1.24 for the second.

Going from `C#CCN([C@H](/C=C/C1CC1)[C@@H](O)Cc1ccccc1)[C@@H](Cc1ccccc1)C(=O)OC` to `COCCn1c(C(=O)N2CCCC2)cc2c1C[C@H]1CN(C(=O)c3ccccc3)[C@@](Cc3ccccc3)(C(=O)OC)[C@@H]21`, the composite z-score rises from -0.517 to 0.822.

Going from `COC(=O)[C@@]1(Cc2ccc(F)cc2)[C@H]2c3cc(C(=O)N(C)C)n(CCn4cc([N+](=O)[O-])nc4C)c3C[C@H]2CN1C(=O)c1ccccc1` to `COC(=O)Cn1c(C(=O)N(C)C)cc2c1C[C@H]1CN(C(=O)c3ccccc3)[C@@](Cc3ccc(OC)cc3)(C(=O)OC)[C@@H]21`, the composite z-score falls from 1.11 to 0.845.

Compared with `CCOC(=O)C[C@H]1[C@H](OC(=O)Cc2ccc3c(c2)OCO3)[C@@H](NC(=O)c2ccccc2)c2cc(OCCCO)ccc2N1C(=O)Cc1ccc(OC)cc1`, `[N-]=[N+]=NCc1ccccc1C[C@]1(C(=O)NCc2ccccc2)N=C(c2ccc(OCCCO)cc2)O[C@H]1c1ccccc1CN=[N+]=[N-]` is higher in composite z-score: 0.263 for the first, 0.986 for the second.

Going from `C[N+](C)(C)CCCC[C@@H]1NC(=O)[C@H]2C[C@@H](C(=O)NCCCCCNC(=O)CS)[C@@H](c3ccc(O)cc3)N2C1=O` to `CC(=O)NCCCC[C@@H]1NC(=O)[C@H]2C[C@@H](C(=O)NCCCCCC[N+](C)(C)C)[C@@H](c3ccc(O)cc3)N2C1=O`, the composite z-score rises from 0.785 to 1.08.

Going from `CN1C(=O)[C@]2(CCS(=O)(=O)c3ccccc3)N=C(c3ccc(OCCCO)cc3)O[C@@H]2c2ccccc21` to `[N-]=[N+]=NCc1ccccc1C[C@]1(C(=O)N2CCCCC2)N=C(c2ccc(OCCCO)cc2)O[C@H]1c1ccccc1`, the composite z-score falls from 1.27 to 1.1.

Going from `O=C1O[C@@H](c2ccccc2)[C@@H](c2ccccc2)N2[C@@H](c3ccc(OCCO)cc3)[C@]3(C(=O)Nc4ccc(C#CCCO)cc43)[C@@H](C(=O)Nc3nc4ccccc4s3)[C@H]12` to `O=C1O[C@@H](c2ccccc2)[C@@H](c2ccccc2)N2[C@@H](c3ccc(O)cc3)[C@]3(C(=O)Nc4ccc(C#CC5=CCCCC5)cc43)[C@@H](C(=O)N3CCCCCCC3)[C@H]12`, the composite z-score falls from 1.13 to 1.06.

Going from `CN1C=C(C(=O)OCCS(C)(=O)=O)C(C(=O)OCCS(C)(=O)=O)=CC(CCCO)=CC1c1ccc(CN2CCCC2)cc1` (stereo not given) to `CC(C)(C)OC(=O)CC[C@]1(C(=O)N2CCOCC2)N=C(c2ccc(OCCCO)cc2)O[C@H]1c1ccccc1CN=[N+]=[N-]`, the composite z-score rises from 1.26 to 1.29.

Going from `CC(C)CNC(=O)[C@@H]1c2ccccc2C(=O)N(C(C)C)[C@H]1c1ccc(CO)cc1` to `COc1ccc(CCNC(=O)[C@@]2(Sc3ccc(C)cc3)CC(=O)N(C(C)C)[C@@H]2c2ccc(CO)cc2)cc1`, the composite z-score falls from -0.341 to -0.594.

Compared with `CC(C)c1ccc(NN2C(C(O)C(C)C)C=CC3C(=O)N(c4ccccc4)C(=O)C32)cc1` (stereo not given), `CN1C(=O)C2C(C1=O)C1C=C(c3ccc(CO)cc3)C2C(c2cccs2)N1C` (stereo not given) is lower in composite z-score: 1.26 for the first, 0.157 for the second.

Compared with `COCCOC(=O)N1C(=O)[C@@]2(c3cc(C#CCC(C(=O)OC)C(=O)OC)ccc31)[C@H](C(=O)N1CCCCCCC1)[C@H]1C(=O)O[C@H](c3ccccc3)[C@H](c3ccccc3)N1[C@@H]2c1ccccc1OCCO`, `COC(=O)C(CC#Cc1ccc2c(c1)[C@]1(C(=O)N2)[C@H](c2ccc(O)cc2)N2[C@H](c3ccccc3)[C@H](c3ccccc3)OC(=O)[C@H]2[C@@H]1C(=O)N1CCc2cc(OC)c(OC)cc2C1)C(=O)OC` is lower in composite z-score: 1.18 for the first, 0.953 for the second.

Compared with `O=C(NCCO)C1=C[C@H](Oc2ccccc2I)[C@@H](O)[C@H](NCc2ccc(F)cc2)C1`, `NCCCC[C@@H]1NC(=O)[C@H]2C[C@@H](C(=O)NCc3ccc(F)cc3)[C@@H](c3cccc(OCCO)c3)N2C1=O` is higher in composite z-score: -1.23 for the first, 1.23 for the second.

Compared with `COc1ccccc1CN1C(=O)c2ccccc2[C@](Cc2ccccc2I)(C(=O)NCCCN(C)C)[C@@H]1c1ccc(CO)cc1`, `O=C1OCCC=C[C@H]2OC34C=CCN(c5ccc(Cl)cc5)C(=O)[C@H]3N(CCO)C(=O)[C@@H]4C12` (stereo not given in full) is lower in composite z-score: 1.21 for the first, -0.574 for the second.

In the case of `CC(C)[C@@H](C(=O)O)n1cc(-c2ccccc2)nn1`, the composite z-score is reported as 1.14.
